Assay [1] in a line: qHTS for Inhibitors of the Functional Ribonucleoprotein Complex (vRNP) of Lassa (LASV) Arenavirus: LASV Primary Screen - GLuc reporter signal (AID 1347082; calls by dose curve; tested in HEK293 reporter line; further: series mostly up to about 57 µM; nearly all actives have a fitted effect of over 60% in size). (In general: In qHTS, concentration-response curves come from the screen itself.)
The nature of assay [2]: qHTS for Inhibitors of the Functional Ribonucleoprotein Complex (vRNP) of Lassa (LASV) Arenavirus: Viability assay - alamar blue signal for LASV Primary Screen (AID 1347083; calls by dose curve; tested in HEK293 reporter line; further: series mostly up to about 57 µM; nearly all actives have a fitted effect of over 80% in size).
Assay [3] in a line: qHTS for Inhibitors of the Functional Ribonucleoprotein Complex (vRNP) of Lymphocytic Choriomeningitis Arenaviruses (LCMV): Viability assay - alamar blue signal for LCMV Primary Screen (AID 1347085; calls by dose curve; tested in HEK293 reporter line; further: series mostly up to about 57 µM; nearly all actives have a fitted effect of over 80% in size).
The target in assay [4] is Nucleoprotein (Lymphocytic choriomeningitis virus (strain Armstrong)) (UniProt P09992). In words: qHTS for Inhibitors of the Functional Ribonucleoprotein Complex (vRNP) of Lymphocytic Choriomeningitis Arenaviruses (LCMV): LCMV Primary Screen - GLuc reporter signal (AID 1347086; calls by dose curve; further: series mostly up to about 57 µM; nearly all actives have a fitted effect of over 70% in size).
Assay [5] in a line: qHTS of pediatric cancer cell lines to identify multiple opportunities for drug repurposing: Primary screen for TC32 cells (AID 1347089). Further: nearly all actives have a fitted effect of over 60% in size. Put shortly:
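TC32 cells, 500-1,000/well in growth medium, compound-treated 48 h at 37 °C; viability from CellTiter-Glo luminescence. Primary screen: MIPE 11-point (0.78 nM–46 µM final), NPC 8-point (0.59 nM–46 µM final); confirmatory at 11-point dilutions.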

Assay [6] can be described thus: qHTS of pediatric cancer cell lines to identify multiple opportunities for drug repurposing: Primary screen for DAOY cells (AID 1347090). Further: series mostly up to about 46 µM; nearly all actives have a fitted effect of over 55% in size. Put shortly:
(§1)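 Eight- or eleven-point concentration series, 48 h treatment at 37 degrees C in growth media; readout CellTiter-Glo luminescence. Potency and efficacy were taken from the concentration-response curves.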

Assay [7] can be described thus: qHTS of pediatric cancer cell lines to identify multiple opportunities for drug repurposing: Primary screen for SJ-GBM2 cells (AID 1347091). Put shortly: as §1
Assay [8] can be described thus: qHTS of pediatric cancer cell lines to identify multiple opportunities for drug repurposing: Primary screen for BT-37 cells (AID 1347094). Further: series mostly up to about 57 µM. Put shortly:
(§2)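 Plated cells (500-1,000 per well, growth media) were allowed to settle for 5 hours, treated with compound dilutions for 48 hours, then lysed with CellTiter-Glo for 15 min at room temperature before luminescence reading.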

The nature of assay [9]: qHTS of pediatric cancer cell lines to identify multiple opportunities for drug repurposing: Primary screen for NB-EBc1 cells (AID 1347095). Put shortly:
as §2

The nature of assay [10]: qHTS of pediatric cancer cell lines to identify multiple opportunities for drug repurposing: Primary screen for U-2 OS cells (AID 1347096). Further: nearly all actives have a fitted effect of over 50% in size. Put shortly:
(§3)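 Cells (500-1,000/well) in growth media were settled 5 h at 37 degrees C, then given compounds for 48 h. Viability was read as CellTiter-Glo luminescence. Primary runs used MIPE at 11 points (0.78 nM-46 µM) and NPC at 8 points (0.59 nM-46 µM); follow-ups used 11 points.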

The nature of assay [11]: qHTS of pediatric cancer cell lines to identify multiple opportunities for drug repurposing: Primary screen for Saos-2 cells (AID 1347097). Further: nearly all actives have a fitted effect of over 40% in size. Put shortly:
as §2

Assay [12] in a line: qHTS of pediatric cancer cell lines to identify multiple opportunities for drug repurposing: Primary screen for SK-N-SH cells (AID 1347098).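 Further: DMSO served as neutral control and bortezomib at 2.3 µM as positive control; nearly all actives have a fitted effect of over 65% in size.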 Put shortly:
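Cells (500-1,000/well) rested 5 h, then received compounds for 48 h; metabolically active cells were measured by CellTiter-Glo luminescence. Final concentrations spanned up to 46 µM (MIPE, 11-point) or 0.59 nM-46 µM (NPC, 8-point) in primary screens, 11-point in follow-ups.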

A short description of assay [13]: qHTS of pediatric cancer cell lines to identify multiple opportunities for drug repurposing: Primary screen for LAN-5 cells (AID 1347100). Put shortly:
as §3

Assay [14] in a line: qHTS of pediatric cancer cell lines to identify multiple opportunities for drug repurposing: Primary screen for SK-N-MC cells (AID 1347093). Further: series mostly up to about 46 µM. Put shortly: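 Metabolically active cells were quantified by ATP-dependent luminescence (CellTiter-Glo, 15 min at room temperature) following 48 h treatment. Cells had been plated at 500-1,000 per well and settled for 5 h beforehand.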

A short description of assay [15]: qHTS of pediatric cancer cell lines to identify multiple opportunities for drug repurposing: Primary screen for NB1643 cells (AID 1347099). Further: nearly all actives have a fitted effect of over 50% in size. Put shortly: as §2
A short description of assay [16]: qHTS of pediatric cancer cell lines to identify multiple opportunities for drug repurposing: Primary screen for A673 cells (AID 1347092). Further: nearly all actives have a fitted effect of over 45% in size. Further: potency means the concentration at half of the fitted maximal effect. Put shortly: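 A673 cells (500-1,000 cells/well) were treated 48 hours at 37 degrees C with compounds at 11-point (0.78 nM to 46 µM) or 8-point (0.59 nM to 46 µM) dilutions. Viability read by CellTiter-Glo luminescence; concentration-response curves fitted.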

Results filed as inconclusive are left out. Active and inactive are the calls of the source. Unless noted, the call rests on the fitted dose curve; in most records, active means well fitted curve in the direction sought with a large enough effect; inconclusive means small, poorly fitted or top-dose-only effect, or another doubt; inactive means no such curve, though single readings can be large; an effect the other way counts as inactive or inconclusive.

Sequence of Nucleoprotein (Lymphocytic choriomeningitis virus (strain Armstrong)) (P09992 whole entry, looked up): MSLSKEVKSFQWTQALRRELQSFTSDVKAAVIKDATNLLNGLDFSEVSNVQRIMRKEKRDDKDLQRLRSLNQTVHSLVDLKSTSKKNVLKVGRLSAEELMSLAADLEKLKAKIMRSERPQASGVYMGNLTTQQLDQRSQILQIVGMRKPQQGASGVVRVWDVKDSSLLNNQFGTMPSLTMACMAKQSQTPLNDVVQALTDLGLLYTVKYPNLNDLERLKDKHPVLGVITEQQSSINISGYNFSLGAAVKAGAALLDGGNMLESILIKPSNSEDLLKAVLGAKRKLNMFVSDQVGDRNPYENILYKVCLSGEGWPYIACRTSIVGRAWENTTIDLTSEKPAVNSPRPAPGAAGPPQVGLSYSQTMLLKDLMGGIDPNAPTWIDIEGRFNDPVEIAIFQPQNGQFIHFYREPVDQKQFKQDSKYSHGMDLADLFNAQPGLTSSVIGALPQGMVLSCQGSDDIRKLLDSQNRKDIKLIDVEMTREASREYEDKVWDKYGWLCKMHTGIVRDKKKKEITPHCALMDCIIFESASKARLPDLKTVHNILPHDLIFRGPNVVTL

Turning to `CC1Sc2c(C(=O)O)c(=O)c3cc(F)c(N4CCNCC4)cc3n21` (stereo not given), the Potency result in assay [1], in [2], in [3], in assay [4], in [5] and in assay [6] was “inactive” throughout. The Potency entry in assay [7], in assay [8], in assay [9], in assay [10], in [11] and in assay [12] was “inactive” each time. Also, in assay [13], the Potency result was “inactive”.
Turning to `O=C1CN2CCOC2(c2ccccc2Cl)c2cc(Cl)ccc2N1` (stereo not given), the Potency entry in assay [1], in assay [2], in assay [3], in assay [4], in assay [5] and in [6] was “inactive” in each case. Moreover, the Potency result in assay [7], in assay [14], in assay [8], in [9], in [10] and in [11] was “inactive” in each case. The Potency result in [12], in [15] and in [13] was “inactive” throughout.
Consider `COc1cc(C[C@@H](C)N)c(OC)cc1Br`, for which the Potency entry in assay [1], in assay [2], in [3], in [4], in [5] and in assay [6] was “inactive” in each case. Moreover, the Potency entry in [7], in assay [14], in assay [8], in assay [9], in [10] and in assay [11] was “inactive” each time. Also, the Potency entry in assay [12], in assay [15] and in [13] was “inactive” each time.
Consider `CCOP(=S)(OCC)O/N=C(\C#N)c1ccccc1`, for which the Potency result in assay [1], in assay [2], in [3], in assay [4], in assay [5] and in assay [6] was “inactive” in each case. The Potency entry in assay [7], in assay [16], in [14], in assay [8], in assay [9] and in assay [11] was “inactive” each time. Besides, the Potency entry in assay [12], in [15] and in [13] was “inactive” in each case.
Regarding `Nc1ccc(N)cc1`, the Potency result in [1], in [2], in assay [3], in assay [4], in assay [5] and in assay [6] was “inactive” throughout. In addition, the Potency entry in [7], in assay [8] and in assay [15] was “inactive” each time. In addition, the Potency in assay [16] is 21.1 µM (active).
Regarding `CC(C)(O)C(Cl)(Cl)Cl`, the Potency result in [1], in [2], in assay [3], in [4], in assay [5] and in assay [6] was “inactive” each time. Further, the Potency entry in assay [7], in assay [16], in [14], in assay [8], in [9] and in assay [11] was “inactive” each time. Moreover, the Potency entry in assay [12], in [15] and in assay [13] was “inactive” throughout.
With `CCN(CC)Cc1nccn1-c1ccc([N+](=O)[O-])cc1C(=O)c1ccccc1Cl`, the Potency result in assay [1], in [2], in assay [3], in assay [4], in assay [5] and in [6] was “inactive” throughout. Also, the Potency result in assay [7], in [16], in assay [8], in [9], in assay [10] and in assay [11] was “inactive” each time. Further, the Potency entry in [12], in assay [15] and in assay [13] was “inactive” in each case.
As for `C[C@@H]1CN(C2CCC(C#N)(c3ccc(F)cc3)CC2)CC[C@]1(C(=O)O)c1ccccc1` (stereo not given in full), the Potency result in assay [1], in assay [2], in assay [3], in [4], in assay [5] and in assay [6] was “inactive” each time. In addition, the Potency result in assay [7], in assay [14], in assay [8], in assay [9], in assay [10] and in [11] was “inactive” throughout. Further, the Potency result in [12], in [15] and in assay [13] was “inactive” throughout.
As for `CCc1cc(OC)c(C[C@H](C)N)cc1OC`, the Potency result in assay [1], in assay [2], in assay [3], in [4], in [5] and in assay [6] was “inactive” each time. Moreover, the Potency result in assay [7], in assay [8], in [9], in assay [10], in assay [11] and in [15] was “inactive” each time. The Potency entry in assay [13] is “inactive”.
Take `CC[C@H]1C[C@H]2[C@@H]3CCC4=CC(=O)CC[C@@H]4[C@H]3CC[C@]2(C)[C@H]1O`: the Potency entry in assay [1], in assay [2], in assay [3], in assay [4], in assay [5] and in assay [6] was “inactive” throughout. In addition, the Potency entry in [7], in [16], in assay [8], in assay [9], in assay [10] and in [11] was “inactive” in each case. Besides, the Potency entry in assay [15] and in assay [13] was “inactive” throughout.
Consider `Cc1ncc2n1-c1ccc(Cl)cc1C(c1ccccc1F)=NC2`, for which the Potency result in [1], in assay [2], in [3], in [4], in assay [5] and in [6] was “inactive” in each case. The Potency result in assay [7], in [16], in [14], in [9], in assay [10] and in assay [11] was “inactive” throughout. Further, the Potency entry in assay [12] and in [15] was “inactive” throughout.
In the case of `C[C@]12CC[C@H]3[C@@H](CC=C4C[C@@H](O)CC[C@@]43C)[C@@H]1CC[C@@H]2O`, the Potency entry in assay [1], in assay [2], in assay [3], in assay [4], in assay [5] and in [6] was “inactive” throughout. Moreover, the Potency entry in [7], in assay [14], in assay [8], in assay [9], in assay [10] and in assay [11] was “inactive” each time. The Potency result in [12], in assay [15] and in assay [13] was “inactive” each time.
Turning to `CCC(=O)OC1(c2ccccc2)CCN(C)CC1`, the Potency result in [1], in assay [2], in [3], in assay [4], in [5] and in assay [6] was “inactive” throughout. Further, the Potency result in assay [7], in assay [16], in [14], in assay [8], in assay [9] and in assay [11] was “inactive” throughout. For the same molecule, the Potency result in [15] and in [13] was “inactive” throughout.
As to `CCC1(c2ccccc2)CCC(=O)NC1=O` (stereo not given), the Potency entry in [1], in assay [2], in assay [3], in [4], in assay [5] and in assay [6] was “inactive” in each case. Also, the Potency entry in [7], in assay [14], in [8], in [9], in assay [12] and in [15] was “inactive” in each case. In addition, in assay [13], the Potency result was “inactive”.
`COc1cc(CC#N)cc(OC)c1OC`: the Potency result in assay [1], in assay [2], in [3], in assay [4], in assay [5] and in [6] was “inactive” throughout. Further, the Potency entry in assay [7], in assay [14], in assay [8], in assay [9], in assay [11] and in assay [12] was “inactive” each time. The Potency entry in assay [15] and in [13] was “inactive” each time.
In the case of `CC(C)=C[C@@H]1[C@@H](C(=O)OCc2coc(Cc3ccccc3)c2)C1(C)C`, the Potency entry in assay [1], in [2], in assay [3], in [4], in [5] and in assay [6] was “inactive” throughout. For the same molecule, the Potency result in [7], in assay [8], in assay [9], in [11], in assay [12] and in [15] was “inactive” throughout. Besides, the Potency result in assay [13] is “inactive”.
For the molecule `CCCN(CCC)CCc1c[nH]c2ccccc12`, the Potency entry in assay [1], in assay [2], in assay [3], in assay [4], in assay [5] and in assay [6] was “inactive” in each case. In addition, the Potency result in assay [7], in assay [8], in assay [9], in [10], in [12] and in [15] was “inactive” throughout. In [13], the Potency entry was “inactive”.
Consider `c1cc2c(c(N3CCNCC3)c1)OCCO2`, for which the Potency entry in assay [1], in [2], in assay [3], in [4], in assay [5] and in assay [7] was “inactive” each time. Also, the Potency entry in assay [16], in assay [14], in [8], in [9], in assay [10] and in [11] was “inactive” in each case. Further, the Potency entry in [12], in assay [15] and in [13] was “inactive” throughout.
`CCOC(=O)c1ncn2c1CN(C)C(=O)c1c(I)cccc1-2`: the Potency entry in assay [1], in assay [2], in assay [3], in assay [4], in assay [5] and in assay [7] was “inactive” throughout. Besides, the Potency entry in assay [14], in assay [8], in [9], in assay [10], in [11] and in [12] was “inactive” each time. The Potency entry in assay [15] and in [13] was “inactive” throughout.

Values taken from PubChem BioAssay (NCATS).
